Screening data: PubChem, National Center for Advancing Translational Sciences (NCATS)
TGFb inhibitor: inhibitors of TGF-b signaling. HepG2 CAGA-GFP TGF-b/SMAD3 reporter, GFP fluorescence, 18 h; TGF-beta stimulated, 500 pg/mL final. Potency, µM (highest dose often 46.1 µM), inactives show at the top dose activity, negative = inhibition, hits mostly inhibitors. actives 1.2% (n = 410,000); note: potency is the fitted concentration of half-maximal effect; % is set by controls: 0 for no effect and ±100 for the full control effect; nearly all actives have a fitted effect of over 65% in size
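Per well, imaged GFP fluorescence of HEPG2 CAGA-GFP cells gives the signal; cells get compound, then TGF-beta (500 pg/mL final), 18 h at 37 degrees C; %Activity versus -TGF-beta and +DMSO controls.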
TDP1 block: inhibitors of human tyrosyl-DNA phosphodiesterase TDP1; Potency, µM (doses to about 130 µM), for inactives: at the top dose activity change, negative = inhibition, hits mostly inhibitors; actives 0.28% (n = 350,000); recombinant TDP1, AlphaScreen DNA substrate cleavage; Q9NUW8; note: potency is the fitted concentration of half-maximal effect; % is set by controls: 0 for no effect and ±100 for the full control effect; nearly all actives have a fitted effect of over 40% in size
Target sequence (Q9NUW8 whole entry, looked up): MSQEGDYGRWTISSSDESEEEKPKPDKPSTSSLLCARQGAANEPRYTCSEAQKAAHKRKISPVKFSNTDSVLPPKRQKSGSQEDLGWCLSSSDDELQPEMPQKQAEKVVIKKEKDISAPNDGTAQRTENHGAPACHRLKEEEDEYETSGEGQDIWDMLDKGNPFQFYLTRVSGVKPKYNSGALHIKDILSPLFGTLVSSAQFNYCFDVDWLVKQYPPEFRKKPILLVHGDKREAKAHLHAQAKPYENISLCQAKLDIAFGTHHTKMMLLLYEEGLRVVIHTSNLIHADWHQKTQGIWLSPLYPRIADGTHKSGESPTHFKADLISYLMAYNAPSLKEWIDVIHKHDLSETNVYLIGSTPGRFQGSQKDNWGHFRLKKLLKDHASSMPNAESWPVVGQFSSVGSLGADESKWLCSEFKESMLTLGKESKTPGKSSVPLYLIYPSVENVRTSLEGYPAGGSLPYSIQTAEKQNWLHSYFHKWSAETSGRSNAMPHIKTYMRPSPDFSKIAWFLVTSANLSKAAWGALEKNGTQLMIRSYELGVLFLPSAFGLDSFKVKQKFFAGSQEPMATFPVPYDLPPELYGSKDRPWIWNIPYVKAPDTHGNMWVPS
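E. coli-derived human Tdp1, 1 nM final. Cpd preinc 15 min RT; substrate 15 nM final, 5 min RT; AS bead mix 10 ug/ml final, 10 min RT. Signal loss = tyrosine-FITC cleavage. No-enzyme wells = max signal.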
HepG2 viability: HepG2 cytotoxicity, counter-screen for TGF-b inhibitors; AID 588856; Potency, µM (highest dose often 46.1 µM), for the others: at the top dose activity change, negative = cytotoxicity, usual class: cytotoxic; HepG2 CAGA-GFP viability, ATP luminescence, 18 h; actives 0.76% (n = 410,000); note: potency is the fitted concentration of half-maximal effect
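HepG2 CAGA-GFP cells (1000/well, DMEM with 1% FBS) received compound, then TGF-beta at 500 pg/mL final, and were incubated 18 hours at 37 degrees C. Viability was read by CellTiter-Glo luminescence. Media-only wells were set as complete cell-killing and DMSO as no toxicity.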
TDP1 cell noCPT: qHTS for Inhibitors of human tyrosyl-DNA phosphodiesterase 1 (TDP1): qHTS in cells in absence of CPT | DT40 Tdp1-/- hTDP1 cells, no CPT, ATP luminescence, 48 h | Potency, µM (doses to about 46.2 µM), without a hit: top-dose activity change, negative = growth inhibition, hits mostly inhibitors | actives 15% (n = 420,000); note: potency is the fitted concentration of half-maximal effect; % is set by controls: 0 for no effect and ±100 for the full control effect; nearly all actives have a fitted effect of over 55% in size
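Growth kinetics read by CellTiter-Glo luminescence after ≥48 hr at 37 °C. Cells: DT40 Tdp1-/- stably carrying human TDP1, 400 per well, compound exposure in the absence of CPT (DMSO vehicle).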
DT40 TDP1 CPT: DT40-hTDP1 cell growth loss with CPT; Potency, µM (highest dose often 46.2 µM), for inactives: at the highest dose activity change, negative = growth inhibition, usual class: inhibitors; chicken DT40 Tdp1-/-;hTDP1 cells + 20 nM CPT, ATP luminescence, 48 h; actives 12% (n = 420,000); note: potency is the fitted concentration of half-maximal effect; % is set by controls: 0 for no effect and ±100 for the full control effect; nearly all actives have a fitted effect of over 55% in size
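Chicken DT40 Tdp1-/- cells stably complemented with human TDP1 were seeded at 400 cells/well in medium containing 20 nM camptothecin, exposed to pin-transferred compounds, and grown at 37 °C for at least 48 hr. Viability was read as ATP luminescence.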
IL1B secr inh: inhibitors of inflammasome signaling (IL-1 beta secretion). THP-1 LPS/ATP IL-1B secretion, AlphaLISA, 16 h; active compounds read low. activity change, % at 57.5 µM. actives 4.7% (n = 360,000); in the data active = activity change below about -50%; inconclusive = mostly about -30% to -49%; note: % is set by controls: 0 for no effect and ±100 for the full control effect
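THP-1 cells pretreated 1 hr with compounds (up to 57.5 uM final), then stimulated with LPS (250 ng/mL final) plus ATP (1.25 mM final); secreted IL-1B measured by AlphaLISA after 16 hr, decreased signal indicating inhibition.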
Active calls of the source: *; ? = inconclusive; nt = no result given; [ ] = remark or other dose. A selection: hits, their analogues and other compounds. The true share with any hit is near 19%. Unless noted, calls come from the whole dose curve; as a rule, active = well fitted curve in the direction sought with a large enough effect; inconclusive = small, poorly fitted or top-dose-only effect, or another doubt; inactive = no such curve, though single readings can be large; an effect the other way counts as inactive or inconclusive.

SMILES	TGFb inhibitor	TDP1 block	HepG2 viability	TDP1 cell noCPT	DT40 TDP1 CPT	IL1B secr inh
CSc1cccc(NC(=O)C2CCCN(c3ncnc4c3nc3n4CCCCC3)C2)c1 (configuration not stated)	-0.8%	7.3%	-4.2%	14.6µM*	?	6.5
Cc1cc(C(=O)Nc2ccccc2-c2nc(CNC(=O)c3ccccc3Cl)c(C)o2)c(C)o1	nt	nt	nt	-5.9%	19.2%	nt
Cc1ccc(NS(=O)(=O)c2ccc(-c3coc(C)n3)cc2)c(Br)c1	-1.5%	8.0%	-27.3%	-11.1%	-13.5%	43.2
CC[C@]12c3[nH]c4ccccc4c3CCN1C(=O)C(CC(=O)NCC13CC4CC(CC(C4)C1)C3)C[C@@H]2C(=O)N1CCN(C(=O)C2CC2)CC1 (some centres not stated)	-26.7%	4.9%	-2.8%	5.17µM*	5.17µM*	0.0
O=C(c1[nH]ncc1-c1ccccc1)C1CO1 (configuration not stated)	-14.1%	-2.6%	12.6µM*	13µM*	9.2µM*	-72.8*
CCOc1ccc(-c2cc(C(=O)N3CCN(c4ccccn4)CC3)c3ccccc3n2)cc1	37.9%	2.1%	0.5%	9.2µM*	5.8µM*	-26.7
CC(C)c1ccc(C2C3=C(CC(C)(C)CC3=O)NC3=C2C(=O)c2ccccc23)cc1 (configuration not stated)	?	9.8%	-10.1%	?	20.6µM*	?
O=C(CSc1nc2c([nH]c3ccccc32)c(=O)n1-c1ccccc1)N1CCCCC1	-23.3%	0.0%	-23.7%	-4.2%	0.2%	nt
COc1ccc(NC(=O)Cn2ccn(-c3ccc(C)c(C)c3)c(=O)c2=O)cc1Cl	-18.2%	-6.5%	0.2%	-7.2%	-9.9%	nt
CCCCNC(=O)C1CCC(Cn2c(=O)c3sccc3n(Cc3ccccc3)c2=O)CC1 (configuration not stated)	-17.7%	-1.9%	-15.3%	3.7%	0.0%	nt
O=C(NCCc1c[nH]c2ccccc12)C(=O)NCC1OCCCN1S(=O)(=O)c1cccs1 (configuration not stated)	-1.1%	-2.6%	-15.9%	?	-22.9%	19.4
CCOC(=O)c1c(S(=O)(=O)Nc2ccccn2)c(C)n(C)c1C	5.8%	2.7%	6.9%	11.9%	11.3%	14.6
COc1ccc(/C=C/C(=O)c2ccc(Cl)s2)cc1O	-27.4%	6.5%	-94.9%	18.4µM*	?	-26.5
CCOC(=O)C1=CC[C@H]2c3c(c4ccccc4n3C)C[C@H]1N2C	?	3.1%	8.2%	?	29.1µM*	2.5
CCOCCCNC(=O)CCC(=O)NNc1nc2ccccc2c2nc(-c3ccccc3)nn12	-5.8%	8.1%	-18.1%	11.6µM*	?	30.0
COc1ccc(C(=O)N2CCN(c3ccc(F)cc3)CC2)cc1S(=O)(=O)NC1CC1	-7.6%	1.5%	-18.2%	?	-21.8%	-13.4
C#CCN(C[C@H]1[C@H](OC(=O)NCC2CCCCC2)[C@H](OC(=O)NCC2CCCCC2)C[C@H]2C(=O)N(c3ccccc3)C(=O)[C@@H]12)S(=O)(=O)c1ccc(C)cc1	-1.9%	nt	2.2%	?	-15.8%	-2.7
CC(C)(c1ccccc1)c1ccc(OCC2CO2)cc1 (configuration not stated)	0.5%	-6.9%[0.0935 µM]	1.9%	?	-1.4%	13.2
Cc1ccc(C(=O)Nc2cccc(C(F)(F)F)c2)cc1Nc1ncnc2nc[nH]c12	1.7%	4.7%	-67.1%	20.6µM*	25.9µM*	-19.4
Cc1ccc(-c2nc(CS(=O)(=O)CC(=O)NC(C)CCc3ccccc3)c(C)o2)cc1 (configuration not stated)	11.2µM*	2.3%	-61.5%	?	?	nt
COc1ccccc1-n1c(=O)n(C)c2c(C(N)=O)nc(-c3cc(OC)c(OC)c(OC)c3)nc21	37.3%	4.1%	-22.6%	nt	nt	nt
O=C(O)C1CC=CCC1C(=O)Nc1ccc(Oc2ccc(Cl)cc2)cc1 (configuration not stated)	-2.5%	0.0%	-0.9%	?	?	5.8
C[C@H](CO)N1C[C@H](C)[C@@H](CN(C)S(=O)(=O)c2cn(C)cn2)Oc2ccc(NS(=O)(=O)c3ccccc3)cc2C1=O	1.2%	0.1%	-4.0%	2.1%	-0.1%	-2.3
Nc1ccc2nc(N3CCOCC3)sc2c1	-14.2%	5.4%	-5.8%	-7.9%	-27.0%	-1.6
O=C(NC(c1ccc(Cl)cc1)c1ccccn1)C1CCN(CCOc2ccc(Cl)cc2Cl)CC1 (configuration not stated)	?	nt	-104.0%	18.4µM*	?	-7.1
SMILES	TGFb inhibitor	TDP1 block	HepG2 viability	TDP1 cell noCPT	DT40 TDP1 CPT	IL1B secr inh
CCCn1c(SCC(=O)NNC(=O)c2ccccc2)nnc1-c1cccnc1	-4.8%	2.5%	-6.3%	-10.1%	-9.3%	5.4
COc1cccc(-c2cc(C(=O)NCCCN3CCOCC3)no2)c1	0.1%	10.8%	-2.2%	-9.4%	19.9%	3.7
CCc1ccc(-n2nc3cc(C)c(NC(=O)c4cc(OC)cc(OC)c4)cc3n2)cc1	1.1%	-1.9%	-4.2%	-15.7%	-5.5%	nt
CN(CC(=O)Nc1ccccc1Br)C(=O)CCSc1ccc(F)cc1	?	0.6%	-15.1%	13µM*	?	0.6
Nc1ccc(-c2nc3ccc(N)cc3s2)cc1	-14.1%	nt	-26.4%	?	-12.5%	-80.2*
O=C(CSc1nnc(-c2ccccc2)o1)c1nnc(-c2ccccc2)o1	?	9.1%	-37.5%	?	-21.0%	-0.6
COc1ccc(CCNC(=O)C(C)n2nc(C)c3c(C)n(-c4ccc(C)cc4)nc3c2=O)c(OC)c1 (configuration not stated)	?	3.8%	-24.1%	?	23.1µM*	-50.4*
CCN(CC)S(=O)(=O)c1ccc(N/N=C/c2ccc(O)cc2)nc1	-5.7%	4.3%	-21.9%	-26.8%	?	1.1
O=C(C=Cc1ccc(Cl)s1)c1ccc(Cl)s1	-0.9%	nt	-3.4%	?	?	-51.0*
CN(C)C(=O)c1cccc(-c2cc(NC=O)c3ncc(-c4ccc(F)c(Cl)c4)n3c2)c1	?	nt	-9.5%	23.1µM*	16.4µM*	59.6
O=C(NCCN1C(=O)S/C(=C\c2ccccc2Cl)C1=O)C1=COCCO1	-12.4%	0.6%	-22.1%	6.51µM*	7.31µM*	-1.9
Cc1ccc(NC(=O)C2(C)CCN2C(=O)C2CCCCC2)cc1C (configuration not stated)	-21.1%	nt	-18.5%	18.4µM*	?	11.4
CCCS(=O)(=O)c1c(S(=O)(=O)CCC)c2ccccn2c1C(=O)OC	-17.7%	2.2%	-16.8%	16.4µM*	20.6µM*	7.3
COc1ccc(CC(=O)Nc2cc(S(C)(=O)=O)ccc2Cl)cc1S(=O)(=O)N1CCOCC1	-12.3%	nt	7.0%	1.3%	-2.1%	11.6
